This passage reports Potency results from PubChem BioAssay (NCATS).

The structures appear in SMILES notation. Inconclusive results are not listed. Calls of active or inactive are those of the source. Calls come from the whole dose curve; as a rule, active = well fitted cell-killing curve with a large enough effect; inconclusive = small, poorly fitted or top-dose-only effect, or effect the other way; inactive = flat fitted curve, though single readings scatter.
Potency is the fitted concentration of half-maximal effect.

The experiment deals with PA-1. The experiment in a line: Primary qHTS to identify gynecologic anti-cancer compounds using libraries of approved drugs and bioactive compounds (AID 1345084). Note: nearly all actives have a fitted effect of over 55% in size. The following applies: Gynecologic cancer cell panel viability, ATPlite luminescence, 48 h; series mostly up to 57.5 µM. A digest of the protocol: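 Five-point cytotoxicity, 48 h drug exposure at 37 C, 5% CO2, on cells seeded 16 h beforehand. ATP content read by ATPlite luminescence.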
In general terms: Quantitative high-throughput screening tests each substance at several concentrations.
As to `Nc1nccn2c(C3CCC(C(=O)O)CC3)nc(-c3cc4cccc(Cl)c4[nH]3)c12` (stereo not drawn), the Potency was 7940 nM (active).

Regarding `COc1cc(C2c3cc4c(c(O)c3CC(CO)C2C(=O)O)OCO4)cc(OC)c1O` (stereo not drawn), the Potency is 2000 nM (active).

Regarding `CNC(=O)c1cccc(-c2ccc3c(N4CCOC[C@@H]4C)nc(N4CCOC[C@@H]4C)nc3n2)c1`, the Potency is 1580 nM (active).

Regarding `Cc1cc(C)c(Nc2ccnc(Nc3ccc(C#N)cc3)n2)c(C)c1`, the Potency result is “inactive”.

`CC(C)(C#N)c1ccc(N2C(=O)OCc3cnc4ccc(-c5cnc6ccccc6c5)cc4c32)cc1`: the Potency was 12600 nM (active).

Turning to `CCNC(=O)Nc1ccc(-c2nc3c(c(N4CCOC[C@@H]4C)n2)CCN(c2ncccn2)C3)cc1`, the Potency was 1120 nM (active).

As for `CCC1C(=O)N(C)c2cnc(Nc3ccc(C(=O)NC4CCC(N5CCN(CC6CC6)CC5)CC4)cc3OC)nc2N1C(C)C` (stereo not drawn), the Potency is 316 nM (active).

Turning to `C[C@@H](Oc1cc(-n2cnc3ccc(OC4CCN(C)CC4)cc32)sc1C(N)=O)c1ccccc1C(F)(F)F`, the Potency is 316 nM (active).

Take `CCOC(=O)Nc1cc(-c2ccc(C)c(NS(C)(=O)=O)c2)nn2c(C)nnc12`: the Potency was 31600 nM (active).

On to `COc1cc(OC)c(/C=C/S(=O)(=O)Cc2ccc(OC)c(NCC(=O)O)c2)c(OC)c1`, for which the Potency was 224 nM (active).

`Cn1c(=O)n(-c2ccc(C(C)(C)C#N)cc2)c2c3cc(C#Cc4cccnc4)ccc3ncc21`: the Potency was 282 nM (active).

As to `CC(=O)NC1=NN(C(C)=O)C(C)(c2ccccc2)S1` (stereo not drawn), the Potency is 3980 nM (active).

On to `CC(C)C(CO)Nc1nc(Nc2cc(N)cc(Cl)c2)c2ncn(C(C)C)c2n1` (stereo not drawn), for which the Potency is 14100 nM (active).
